From PubChem BioAssay
DT40 TDP1 no CPT: qHTS for Inhibitors of human tyrosyl-DNA phosphodiesterase 1 (TDP1): qHTS in cells in absence of CPT | Potency, µM (doses to about 46.2 µM), usual class: inhibitors | DT40 Tdp1-/- hTDP1 cells, no CPT, ATP luminescence, 48 h | 15% of 420,000 active; note: nearly all actives have a fitted effect of over 55% in size
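Stably hTDP1-transfected Tdp1-null chicken DT40 cells were treated with library compounds minus camptothecin and grown for at least 48 hr at 37 °C, after which cellular ATP was quantified by luminescence.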
ATXN2 expr inh: reduces ATXN2 reporter expression in HEK-293 cells | 0.72% of 360,000 active | HEK-293 ATXN2-luciferase reporter, luminescence, 24 h | AID 1745845 | Potency, µM (titrated, usually from 57 µM), actives largely listed as inhibitors; note: nearly all actives have a fitted effect of over 55% in size
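ATXN2-luciferase reporter cells (luciferase flanked by upstream and downstream ATXN2 gene portions) were treated 24 h at 37 °C with compounds at up to 57 uM. SteadyGlo luminescence gave expression; GF-AFC fluorescence gave viability.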
TGFb SMAD3 inh: inhibitors of TGF-b signaling; HepG2 CAGA-GFP TGF-b/SMAD3 reporter, GFP fluorescence, 18 h; TGF-beta stimulated, 500 pg/mL final; Potency, µM (titrated, usually from 46.1 µM), actives largely listed as inhibitors; 1.2% of 410,000 active; AID 588855; note: nearly all actives have a fitted effect of over 65% in size
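TGF-beta reporter screen: HEPG2 CAGA-GFP, 1% FBS, 500 pg/mL TGF-beta final, 18 h; per-cell GFP summed per well; curves fitted and categorized by class.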
ATXN viability: reduces viability in counter-screen for ATXN expression inhibitors | Potency, µM (titrated, usually from 56.7 µM), actives largely listed as cytotoxic | S2 cells (HEK-293 line with an ATXN2-luciferase reporter) viability, CellTiter-Fluor protease fluorescence, 24 h | 0.49% of 400,000 active | AID 651635; note: nearly all actives have a fitted effect of over 40% in size
DT40 TDP1 CPT: growth inhibition of DT40 Tdp1-/-;hTDP1 cells with camptothecin (screen for TDP1 inhibitors). Potency, µM (highest dose often 46.2 µM), hits mostly inhibitors. AID 686979. 12% of 420,000 active. chicken DT40 Tdp1-/-;hTDP1 cells + 20 nM CPT, ATP luminescence, 48 h; note: nearly all actives have a fitted effect of over 55% in size
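Chicken DT40 Tdp1-/- cells stably complemented with human TDP1 were seeded at 400 cells/well in medium containing 20 nM camptothecin, exposed to pin-transferred compounds, and grown at 37 °C for at least 48 hr. Viability was read as ATP luminescence.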
HepG2 tox: counter-screen for TGF-b inhibitors: cytotoxicity in HepG2 cells. HepG2 CAGA-GFP viability, ATP luminescence, 18 h. Potency, µM (top dose mostly 46.1 µM), hits mostly cytotoxic. 0.76% of 410,000 active
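HepG2 CAGA-GFP cells (1000/well, DMEM with 1% FBS) received compound, then TGF-beta at 500 pg/mL final, and were incubated 18 hours at 37 degrees C. Viability was read by CellTiter-Glo luminescence. Media-only wells were set as complete cell-killing and DMSO as no toxicity.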
Hits are given with their value; . = inactive; ? = inconclusive; / = no result given; [ ] = another dose, or the depositor's remark. Only some compounds are listed: those with a hit (about 17% of all), similar ones and a draw of the others. Calls come from the whole dose curve; as a rule, active = well fitted curve in the direction sought with a large enough effect; inconclusive = small, poorly fitted or top-dose-only effect, or another doubt; inactive = no such curve, though single readings can be large; an effect the other way counts as inactive or inconclusive.

SMILES	DT40 TDP1 no CPT	ATXN2 expr inh	TGFb SMAD3 inh	ATXN viability	DT40 TDP1 CPT	HepG2 tox
COc1ccc(Oc2nc(-c3ccncc3)nc3ccccc23)cc1	?	.	.	.	.	.
CCOC(=O)N/N=C\c1ccc(-c2cc(Cl)ccc2Cl)o1	.	.	.	.	?	.
CC(=O)c1cccc(-c2ccc3c(c2)C(C)(Cc2ccccc2C#N)C(=O)N3)c1 (stereo unspecified)	?	.	.	.	16µM	.
COc1ccc(CNC(=O)c2cc(=O)[nH]c3ccc(S(=O)(=O)N4CCCC4)cc23)c(OC)c1	.	/	.	/	.	.
CCCCCN(C(=O)CCC(=O)OCCOc1cccc(C)c1)c1c(N)n(CCCC)c(=O)[nH]c1=O	21µM	.	.	.	?	.
O=C(Nc1ccc(Cl)cn1)c1ccc(-c2ccc(Cl)c(Cl)c2)o1	.	?	.	?	.	.
Cc1cc(C(=O)CN2C(=O)C(=O)N(Cc3ccccc3)C2=O)c(C)n1CC1COc2ccccc2O1 (stereo unspecified)	18.4µM	.	.	.	.	.
COc1ccc(NC(=O)CSc2ncc3c(n2)-c2ccccc2N(Cc2ccc(C)cc2)S3(=O)=O)cc1Cl	?	.	.	?	?	.
Cc1cccc(C(=O)NNC2=C(C(=O)C(F)(F)F)CCC2)c1O	13µM	?	?	.	6.5µM	.
CC(C)OCCCNC(=O)c1c(N)n(/N=C/c2ccccn2)c2nc3ccccc3nc12	23µM	.	.	.	?	.
C[C@H](CO)N1C[C@H](C)[C@@H](CN(C)Cc2ccccc2C(=O)O)OCc2cnnn2CCCC1=O	.	.	.	.	.	.
CCn1c(CN2CCC(C)CC2)nc2cc(NC(=O)c3ccc([N+](=O)[O-])cc3)ccc21	?	.	.	.	?	.
O=C(Nc1ccc2oc(-c3cccnc3)nc2c1)c1ccc(-c2ccc(OC(F)(F)F)cc2)o1	21µM	.	.	.	?	.
Cn1nnnc1Sc1c(Cl)cccc1[N+](=O)[O-]	.	.[11.3 µM]	.	.	.	.
COc1ccc(F)cc1-c1cc(C(=O)NCc2ccc(C(F)(F)F)cc2)[nH]n1	16µM	?	?	?	23µM	.
CCn1c(C)[n+](CCOCC[n+]2c(C)n(CC)c3cc(Cl)c(Cl)cc32)c2cc(Cl)c(Cl)cc21	.	.	?	.	.	.
Cc1ccc(-c2cc(C(=O)N3CCN(S(=O)(=O)c4ccc(Br)s4)CC3)[nH]n2)cc1C	13µM	/	.	/	14.6µM	.
COc1cc(OC)cc(-c2c(-c3cccs3)c3cc(-c4ccc(N(C)C)nc4)ccc3n2C)c1	21µM	.	.	?	23µM	.
Cc1ccc2occ(CC(=O)Nc3ccc(S(N)(=O)=O)cc3)c2c1	.	.	.	.	.	.
CCC1(CC)NC(=O)N(CC(=O)Nc2ccc(S(=O)(=O)N3CCOCC3)cc2)C1=O	.	/	.	?	.	.
CCC(=O)Nc1ccc(NC(=O)CSc2nnnn2Cc2ccccc2)cc1C	.	.	.	/	.	.
COc1ccc(C(O)c2nc(-c3cccc(C(=O)O)c3)cs2)cc1 (stereo unspecified)	.	.	.	.	.	.
c1cc(-c2cnn3cc(-c4ccc(OCCN5CCCCC5)cc4)cnc23)ccn1	/	3.9µM	/	/	/	/
NC(=O)c1ccc(NC(=O)CSc2cn(CC(=O)N3CCOCC3)c3ccccc23)cc1	.	/	.	.	.	.
CC(C)CCn1c(CN2CCN(c3cccc(Cl)c3)CC2)nc2c1c(=O)n(C)c(=O)n2C	23.1µM	.	.	.	?	.
SMILES	DT40 TDP1 no CPT	ATXN2 expr inh	TGFb SMAD3 inh	ATXN viability	DT40 TDP1 CPT	HepG2 tox
Cc1ccc(N=C2C(=O)Nc3ccc(Br)cc32)cc1	11.6µM	.	.	.	18.4µM	.
COc1ccc(C2c3c(-c4ccccc4)n[nH]c3C(=O)N2c2ccc(C(=O)O)cc2)c(OC)c1 (stereo unspecified)	.	.	.	.	.	.
CC[n+]1c(C)sc2cc(C)ccc21	3.7µM	.	.	?	3.7µM	.
Cc1ccc(C2C=C(c3ccccc3OC(F)F)Nc3ncnn32)cc1 (stereo unspecified)	.	.	.	/	?	.
NC(c1ccncc1)c1ccc(Cl)cc1 (stereo unspecified)	.	/	.	.	?	.
Cc1ccc2oc(=O)c(/C=C(\O)c3sc(C)nc3C)nc2c1	23.1µM	.	.	.	?	.
O=C1O[C@@H]([C@@H](O)CO)[C@@H](O)[C@H]1O	/	/	/	.	/	/
COc1ccc(N2Cc3ccc(OC)c(OC)c3C2=O)cc1	.	.	.	.	.	.
OC[C@@H]1CN(Cc2ccc3c(c2)OCO3)C[C@H](n2cnc3c(NC4CCC4)ncnc32)O1	?	.	.	.	?	.
CC(=O)N1CCCc2cc(S(=O)(=O)N3CCC(C(=O)N(C)C4CCCCC4)CC3)ccc21	23µM	.	.	?	?	.
CC(C)c1cc(C(=O)N2CCCC(C(=O)c3ccc4ccccc4c3)C2)on1 (stereo unspecified)	26µM	.	.	?	?	.
Cc1ccc(-c2c[n+](CC(=O)Nc3ccc(C)cc3C)c3n2CCC3)cc1	14.6µM	.	.	.	?	.
Cc1ccc(C)c(OCCn2cc(C(=O)O)c3ccccc32)c1	.	.	.	.	.	.
CSc1nc2n(n1)C(c1cccs1)C1=C(CCCC1=O)N2 (stereo unspecified)	.	.	.	?	.	.
COc1ccc(CCn2c(C)cc(C(=O)CCl)c2C)cc1OC	5.2µM	?	?	/	6.5µM	.
O=C(CC1C(=O)NCCN1CC1CCCCC1)NCc1ccc(F)cc1F (stereo unspecified)	.	.	.	.	.	.
COc1ccccc1N1CCN(C(CNC(=O)C(=O)NCc2ccc(F)cc2)c2cccnc2)CC1 (stereo unspecified)	5.8µM	.	?	.	8.2µM	.
CC(C)C[C@@H]1O[C@H](C(C)C)Cc2[nH][nH]c(=O)c21	?	.	/	.	?	/
COc1cccc(CNC(=O)C2CCCN(S(=O)(=O)N(C)c3ccc(F)cc3)C2)c1OC (stereo unspecified)	3.7µM	/	?	/	3.3µM	.
O=C(NCc1ccccc1)c1cnc(N2CCCCC2)c2ccccc12	?	/	.	/	23µM	.
CCCCNC(=O)C1(C)CCCCCN1Cc1cccc2c(OC)cc(C(=O)OCC)cc12 (stereo unspecified)	13µM	?	.	?	?	.
Cn1cc(/C=C(\C#N)C(=O)Nc2ccccc2O)c2ccccc21	18.4µM	.	.	?	?	.
COCCn1c(=O)c(-c2cccs2)nc2cnc(Oc3ccc(OC)cc3)nc21	26µM	/	/	/	?	/
CC(C)CN(C(=O)CSc1nn(-c2ccc(Cl)cc2)c(=S)s1)C1CCS(=O)(=O)C1 (stereo unspecified)	18µM	.	.	.	?	.
COc1ccc(Cl)cc1NC(=O)COC(=O)c1ccc(C)o1	.	/	.	/	.	.
